# Screening results: PubChem BioAssay, National Center for Advancing Translational Sciences (NCATS)
# In the library only some 2.5% were active in any assay of this set; here they are far more common.
# Cruzain inh noDet: blocks cruzain activity in detergent-free assay; AID 1476; purified cruzain, Z-FR-AMC fluorescence, no detergent; 200,000 compounds, 2.3% hits; Potency, µM, inactives show max response, negative = inhibition, most hits filed as inhibitors;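 further: plate controls were enzyme without inhibitor for no effect and buffer without enzyme for full effect; nearly all actives have a fitted effect of over 40% in size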
# Target sequence (P25779 123-467 limits assumed): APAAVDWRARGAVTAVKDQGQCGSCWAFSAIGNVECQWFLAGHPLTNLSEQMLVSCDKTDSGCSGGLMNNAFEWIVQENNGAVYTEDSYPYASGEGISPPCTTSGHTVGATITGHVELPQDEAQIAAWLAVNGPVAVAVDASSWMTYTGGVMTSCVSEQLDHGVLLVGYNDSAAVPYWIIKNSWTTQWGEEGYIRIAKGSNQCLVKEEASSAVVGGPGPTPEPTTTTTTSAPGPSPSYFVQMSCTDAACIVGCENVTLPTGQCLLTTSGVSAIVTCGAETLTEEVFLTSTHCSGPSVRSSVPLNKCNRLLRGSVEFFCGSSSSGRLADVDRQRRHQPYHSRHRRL
#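 Purified cruzain at 1.5 nM, pre-incubated 15 min with compound at room temperature in 100 mM sodium acetate pH 5.5, 5 mM DTT, 0.00005% Triton X-100. Reaction started with 2 uM Z-FR-AMC; AMC fluorescence increase over 60 s gives rate.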
# Cruzain Triton: inhibitors of Trypanosoma cruzi cruzain with detergent; purified cruzain, Z-FR-AMC fluorescence, 0.01% Triton; 200,000 compounds, 0.43% hits; Potency, µM, without a hit: max response, negative = inhibition, usual class: inhibitors; AID 1478; P25779;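 further: plate controls were neutral wells for no effect and buffer without enzyme for full effect; nearly all actives have a fitted effect of over 40% in size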
#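 Sodium acetate buffer (100 mM, pH 5.5) containing 5 mM DTT and 0.01% Triton X-100 hosted 1.5 nM cruzain and test compound for 15 min at room temperature. Cleavage of 2 uM Z-FR-AMC was then tracked by fluorescence.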
# * = called active by the depositor; ? = inconclusive; ! = not confirmed by another sample. The call rests on the fitted dose curve; in most records, active means well fitted curve in the direction sought with a large enough effect; inconclusive means small, poorly fitted or top-dose-only effect, or another doubt; inactive means no such curve, though single readings can be large; an effect the other way counts as inactive or inconclusive. Potency means the concentration at half of the fitted maximal effect.
SMILES,Cruzain inh noDet,Cruzain Triton
CC(=O)Nc1ccc(Nc2nc3ccc(C)cc3n3nnnc23)cc1,17%,-5%
O=C(c1ccncc1)N1CCC2(CCCN(c3cccc(-c4ccccc4)c3)C2)CC1,?,-5%
Cc1ccc(OP(=O)(Oc2ccc(C)cc2)Oc2ccc(C)cc2)cc1,-7%,2%
S=C(Nc1ccccc1)Nc1nc2ccccc2n1CCOc1ccc(Cl)cc1,10µM*,3%
Cc1ccc(NC(=S)NCc2ccc3[nH]c4c(c3c2)CCCC4)cc1,32µM*,-12%
CN(Cc1ccco1)c1cc(-c2ccc3c(c2)OCO3)ncn1,-3%,-6%
COc1ccc(C(=O)N2CCC(c3c[nH]c4ccccc34)(c3c[nH]c4ccccc34)CC2)cc1,-15%,-3%
COc1cc(C2CC(=O)N(Cc3ccc(F)cc3)c3ccccc3S2)cc(OC)c1OC (stereo unspecified),?,-6%
COc1ccccc1CNc1cc(-c2ccoc2)ncn1,-30%,-3%
CCOC(=O)c1c(NC(C)=O)c2c3c(sc2n1Cc1nc(-c2ccc(Cl)cc2)oc1C)CCCC3,-13%,-1%
Cc1ccc(OCc2nn3c(-c4n[nH]c5c4CCC5)nnc3s2)cc1,-3%,-1%
CCn1c(=O)c(C(=O)NNS(=O)(=O)c2ccc(Cl)cc2)c(O)c2ccccc21,25µM*,-9%
COc1ccc(NC(=O)N2CC3(CCN(S(C)(=O)=O)CC3)C2)cc1,11%,7%
COc1cc(NC(=O)CC(c2cccs2)N2Cc3ccccc3C2=O)cc(OC)c1OC (stereo unspecified),22%,-3%
Cc1ccc2c(c1)sc1nc(=O)n(-c3ccc(Cl)c(Cl)c3)c(=O)n12,20µM*!,-2%
O=C(COc1ccc(/C=N/NC(=O)c2cc3ccccc3o2)cc1Cl)Nc1ccccc1,20µM*,22µM*
COC(=O)N1C(C)=Cc2ccccc2C1C/C(C)=C/C(C)=O (stereo unspecified),-2%,2%
N=C(N)c1ccc(N2CCN(C3CCN(CC(=O)O)CC3)CC2)cc1,10%,-5%
Cc1cccc(C(=O)Nc2sc3c(c2C#N)CCCCC3)c1,?,3%
O=C(CSc1nnc2c(n1)[nH]c1ccc(F)cc12)OCc1ccccc1,13µM*,3%
COC(=O)c1cc2oc3ccccc3c2n1Cc1nc(-c2cccc(Cl)c2)oc1C,?,0%
CNS(=O)(=O)c1cc(-c2nn3c(C)nnc3c3ccccc23)ccc1C,-7%,3%
COC(=O)Cc1c(C)c2ccc(OCC(C)=O)c(C)c2oc1=O,13%,-7%
CCOc1ccccc1CNC(=O)c1cc2oc3ccccc3c2n1CC,32µM*,-17%
NC(=O)CCCCC(N)=O,3%,2%
SMILES,Cruzain inh noDet,Cruzain Triton
Cc1cccc(NC(=O)CSc2nc(-c3ccccc3)cn2-c2ccccc2)c1C,?,-1%
O=C(COc1ccc2c(C(F)(F)F)cc(=O)oc2c1)NCc1cccs1,-15%,-1%
O=C(NNc1nc(-c2ccccc2)c2cc(Br)ccc2n1)c1ccc(S(=O)(=O)N2CCOCC2)cc1,-3%,-2%
O=C(Nc1ccc(O)c(-c2nc3ccccc3o2)c1)c1ccc(Br)cc1,-2%,0%
COc1cc(/C=N/Nc2ccc(Cl)cc2)ccc1OC(=O)c1cccs1,7.9µM*,-3%
CCc1nn(CC(=O)N2CCN(Cc3ccc4c(c3)OCO4)CC2)c(=O)c2cc3occc3n12,-2%,-3%
Cc1cccn2c(=O)c3cc(C#N)c(=O)n(-c4nnc(SCc5ccc(Cl)cc5)s4)c3nc12,20µM*,-6%
CCOc1ccc(NC(=O)CSc2nc(C)c(C(=O)Nc3ccccc3)c(-c3ccc(Cl)cc3)c2C#N)cc1,-21%,-4%
CCOC(=O)Cc1csc(NC(=O)CSc2ncnc3c2cnn3-c2ccccc2Cl)n1,4%,-8%
Cc1ccc(-n2nc3c(c2NC(=O)C(C)(C)C)CSC3)c(C)c1,6%,0%
CC(=O)C(N=Nc1ccccc1)(Sc1nnc(-c2ccccc2)n1-c1ccccc1)C(C)=O,-25%,1%
O=C(Cn1c(=O)n(Cc2ccc3c(c2)OCO3)c(=O)c2ccccc21)Nc1cccc(Cl)c1,-24%,-5%
O=C1c2ccccc2-c2ccc(N=[N+]([O-])c3ccc4c(c3)C(=O)c3ccccc3-4)cc21,1%,0%
Cc1ccc(Nc2nnc(SCC(=O)Nc3ncc(S(=O)(=O)c4ccc([N+](=O)[O-])cc4)s3)s2)cc1,7.9µM*,-1%
CCCOc1ccc(-c2c(C(=O)N/N=C/c3ccc(OCC)cc3)nnn2-c2nonc2N)cc1,10µM*,-15%
COc1ccc(C)cc1NC(=O)C(OC(=O)CNC(=O)c1ccc(Br)cc1)c1ccccc1 (stereo unspecified),10µM*,7.9µM*
C[C@@H](C(=O)N[C@@H](CO)Cc1ccccc1)[C@H]1C[C@]1(C)[C@H](NC(=O)OCc1ccccc1)c1ccccc1,?,-7%
COC(=O)c1ccc(-c2csc(NC(=O)c3ccc(S(=O)(=O)N4CCc5ccccc5C4)cc3)n2)cc1,6.3µM*,1%
Cc1c(Cc2ccccc2)sc(/N=C/c2ccc3ccccc3c2)c1C(N)=O,6.3µM*,-4%
CCc1ccc(CCC(=O)Nc2sc3c(c2C#N)CCCC3)o1,25µM*,-1%
CCc1nc2cccnc2n1-c1ccc(CC(=O)Nc2ccccc2Cl)cc1,1%,13µM*
Cc1ccc(C2=N/C(=C\c3c(C)nn(-c4ccccc4)c3N3CCCC3)C(=O)O2)cc1,1.6µM*,1µM*
COc1cc(C2SCCCCCCCCCCSC(c3ccc(O)c(OC)c3)SCCCCCCCCCCS2)ccc1O (stereo unspecified),-7%,-1%
COc1ccccc1C(=O)c1c(N)c(-c2nc(-c3ccccc3)cs2)c2ccccn12,10µM*,-5%
COc1ccc(CNC(=O)c2c(Nc3ccccc3C)sc(C(=O)c3ccccc3)c2N)cc1,?,0%
SMILES,Cruzain inh noDet,Cruzain Triton
O=C(O)c1ccc(S(=O)(=O)c2ccccc2)cc1,-5%,2%
Cc1ccc2nc(NC(=O)c3ccc(Cl)s3)sc2c1,13µM*,1%
CCCCCn1c(=NC(C)=O)c(C#N)cc2c(=O)n3ccccc3nc21,11%,9%
O=C(N/N=C/c1ccc(OC(=O)c2ccccc2)c([N+](=O)[O-])c1)c1ccc(O)cc1,-5%,-11%
O=C(Nc1ccc([N+](=O)[O-])cc1)C1CC1(c1ccccc1)c1ccccc1 (stereo unspecified),5%,-9%
COc1ccccc1N1CCN(C(=O)C2CCN(S(=O)(=O)c3cccs3)CC2)CC1,?,-2%
COc1ccc(CCNc2oc(/C=C/c3ccc(OC)c(OC)c3)nc2C#N)cc1,16µM*,-25%
COc1cccc([C@@H]2Oc3ccc(OC)cc3C(=O)[C@H]2OC(=O)NCCc2ccc(OC)c(OC)c2)c1,13%,0%
COc1ccccc1NS(=O)(=O)c1ccc(N/N=C(\C)C(C)C)c([N+](=O)[O-])c1,-2%,-5%
Cc1ccc(Cl)cc1Nc1nn2c(=O)c3ccc(C(=O)NC(C)c4ccccc4)cc3nc2s1 (stereo unspecified),-20%,-2%
Nc1nc(NCc2ccccc2)nc(Nc2cccc(F)c2)c1[N+](=O)[O-],32µM*,6%
Cc1ccc(-n2c(=O)[nH]c3cc(C(=O)NCCc4ccccc4)ccc3c2=O)cc1,16µM*,-1%
Cc1ccc(C(=O)NC(=S)Nc2ccc(-c3cc4ccccc4oc3=O)cc2)c(C)c1,?,-1%
C=CCn1c(=O)n2ncnc2c2c3c(sc21)CCCC3,-10%,0%
